Measured values taken from PubChem BioAssay (EPA / NIEHS).
Activity calls are given as the source filed them. How the source made its calls: active means hit-call score of the fitted dose curve at least 0.9, where 1 is the maximum; inactive means score below 0.9.

Tests used:
Conditions in all cases: mRNA level, 48 h; actives raise or lower the signal
CYP4A11 (gene 1579) = test: LTEA_HepaRG_CYP4A11: Life Technologies and Expression Analysis (LTEA) Assay for CYP4A11 using HepaRG (AID 2283486)
Method in brief: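 Readout is CYP4A11 transcript level by qRT-PCR, normalized to three housekeeping genes and fitted bidirectionally against 0.5% DMSO. Human HepaRG cells were treated 48 h, in duplicate, with an 8-point half-log series topping at 100 uM.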

[1] = read-out: Cytochrome P450 3A4 (Homo sapiens) (UniProt P08684); test: LTEA_HepaRG_CYP3A4: Life Technologies and Expression Analysis (LTEA) Assay for CYP3A4 using HepaRG (AID 2283487)
Method in brief: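 Differentiated HepaRG cells in serum-free induction medium exposed in duplicate for 48 h to 8 half-log concentrations up to 100 uM in 0.5% DMSO. CYP3A4 mRNA measured by qRT-PCR normalized to ACTB, GAPDH and POLR2A; bidirectional fit versus DMSO.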

[2] = read-out: DNA damage-inducible transcript 3 (DDIT3), DDIT3 (gene 1649); test: LTEA_HepaRG_DDIT3: Life Technologies and Expression Analysis (LTEA) Assay for DNA damage-inducible transcript 3 (DDIT3) using HepaRG (AID 2283488)
Method in brief: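 HepaRG cells, 48 h after plating, exposed 48 h in serum-free induction medium to 8 half-log concentrations up to 100 uM in 0.5% DMSO, in duplicate. DDIT3 mRNA measured by TaqMan qRT-PCR, normalized to ACTB, GAPDH and POLR2A. Fitted bidirectionally against DMSO.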

[3] = read-out: Pro-epidermal growth factor (Homo sapiens) (UniProt P01133); test: LTEA_HepaRG_EGF: Life Technologies and Expression Analysis (LTEA) Assay for Epidermal growth factor (EGF) using HepaRG (AID 2283489)
Method in brief: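 EGF transcript measured by Fluidigm TaqMan qRT-PCR with three housekeeping genes for normalization, 48 h after dosing HepaRG cultures in duplicate (top 100 uM, half-log steps, 0.5% DMSO vehicle). Gain or loss relative to DMSO fitted.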

[4] = read-out: Early growth response protein 1 (EGR1) transcription factor, EGR1 (gene 1958); test: LTEA_HepaRG_EGR1: Life Technologies and Expression Analysis (LTEA) Assay for Early growth response protein 1 (EGR1) transcription factor using HepaRG (AID 2283490)
Method in brief: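 Differentiated human HepaRG cells in serum-free induction medium were exposed in duplicate for 48 h to eight concentrations (top 100 uM, half-log steps) in 0.5% DMSO. EGR1 mRNA was quantified by qRT-PCR, normalized to ACTB, GAPDH and POLR2A, and fitted bidirectionally versus DMSO.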

[5] = read-out: Ezrin (EZR), EZR (gene 7430); test: LTEA_HepaRG_EZR: Life Technologies and Expression Analysis (LTEA) Assay for Ezrin (EZR) using HepaRG (AID 2283491)
Method in brief: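 Differentiated human HepaRG cells, 48 h after plating, were exposed in serum-free induction medium for 48 hours to eight half-log concentrations up to 100 uM in 0.5% DMSO. EZR mRNA was measured by TaqMan qRT-PCR, normalized to ACTB, GAPDH and POLR2A, and fitted bidirectionally against DMSO.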

[6] = read-out: Cytochrome P450 3A7 (Homo sapiens) (UniProt P24462); test: LTEA_HepaRG_CYP3A7: Life Technologies and Expression Analysis (LTEA) Assay for CYP3A7 using HepaRG (AID 2283492)
Method in brief: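 CYP3A7 transcript measured by qRT-PCR (ACTB, GAPDH, POLR2A normalization) after 48 h chemical exposure of HepaRG cells in duplicate. Eight half-log concentrations, maximum 100 uM, 0.5% DMSO vehicle; bidirectional curve fitting against DMSO baseline.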

CYP3A5 (gene 1577) = test: LTEA_HepaRG_CYP3A5: Life Technologies and Expression Analysis (LTEA) Assay for CYP3A5 using HepaRG (AID 2283493)
Method in brief: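 HepaRG cells, plated 48 h then in serum-free induction medium, dosed in duplicate for 48 h with eight half-log concentrations up to 100 uM in 0.5% DMSO. Gene mRNA by Fluidigm TaqMan qRT-PCR, normalized to ACTB, GAPDH, POLR2A.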

[7] = read-out: Cytochrome P450 4A22 (Homo sapiens) (UniProt Q5TCH4); test: LTEA_HepaRG_CYP4A22: Life Technologies and Expression Analysis (LTEA) Assay for Cytochrome P450 4A22 (CYP4A22) using HepaRG (AID 2283495)
Method in brief: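 Gene expression measured by qRT-PCR against three housekeeping genes (ACTB, GAPDH, POLR2A), with gain or loss fitted relative to 0.5% DMSO vehicle. HepaRG cultures received 48 h chemical treatment, top concentration 100 uM, half-log steps, duplicate wells.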

[8] = read-out: Cytochrome P450 7A1 (Homo sapiens) (UniProt P22680); test: LTEA_HepaRG_CYP7A1: Life Technologies and Expression Analysis (LTEA) Assay for Cytochrome P450 7A1 (CYP7A1) using HepaRG (AID 2283496)
Method in brief: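 HepaRG cells plated 48 h, then switched to serum-free induction medium and exposed in duplicate for 48 h to 8-point half-log series from 100 uM in 0.5% DMSO. CYP7A1 mRNA by qRT-PCR (TaqMan), normalized to ACTB/GAPDH/POLR2A; bidirectional fit versus DMSO.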

[9] = read-out: Glutathione S-Transferase (GSTA2), GSTA2 (gene 2939); test: LTEA_HepaRG_GSTA2: Life Technologies and Expression Analysis (LTEA) Assay for Glutathione S-Transferase (GSTA2) using HepaRG (AID 2283497)
Method in brief: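 Human HepaRG cells, plated 48 h, then exposed in serum-free induction medium for 48 h to eight half-log concentrations up to 100 uM in 0.5% DMSO, duplicate. GSTA2 mRNA by qRT-PCR, normalized to ACTB/GAPDH/POLR2A; bidirectional fit versus DMSO.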

[10] = read-out: Glutamate-cysteine ligase catalytic (GCLC), GCLC (gene 2729); test: LTEA_HepaRG_GCLC: Life Technologies and Expression Analysis (LTEA) Assay for Glutamate-cysteine ligase catalytic (GCLC) using HepaRG (AID 2283498)
Method in brief: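 Differentiated human HepaRG cells, plated 48 h then switched to serum-free induction medium, were exposed in duplicate for 48 h to 8 half-log concentrations topping at 100 uM in 0.5% DMSO. GCLC mRNA was quantified by qRT-PCR against ACTB, GAPDH and POLR2A.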

[11] = read-out: growth arrest and DNA damage 45 (GADD45G), GADD45G (gene 10912); test: LTEA_HepaRG_GADD45G: Life Technologies and Expression Analysis (LTEA) Assay for growth arrest and DNA damage 45 (GADD45G) using HepaRG (AID 2283499)
Method in brief: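 GADD45G transcript level by qRT-PCR (housekeeping-normalized: ACTB, GAPDH, POLR2A) after 48 h chemical treatment of a single HepaRG lot in serum-free induction medium; eight-point half-log series up to 100 uM in 0.5% DMSO, duplicates, up- or down-regulation scored.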

[12] = read-out: Glutamate-cysteine ligase regulatory (GCLM), GCLM (gene 2730); test: LTEA_HepaRG_GCLM: Life Technologies and Expression Analysis (LTEA) Assay for Glutamate-cysteine ligase regulatory (GCLM) using HepaRG (AID 2283500)
Method in brief: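 Differentiated HepaRG cells exposed 48 h in serum-free induction medium to eight half-log concentrations up to 100 uM (0.5% DMSO). GCLM mRNA by TaqMan qRT-PCR, normalized to ACTB, GAPDH and POLR2A; bidirectional fit versus DMSO.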

[13] = read-out: Glutathione S-transferase M3 (GSTM3), GSTM3 (gene 2947); test: LTEA_HepaRG_GSTM3: Life Technologies and Expression Analysis (LTEA) Assay for Glutathione S-transferase M3 (GSTM3) using HepaRG (AID 2283501)
Method in brief: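 GSTM3 transcript levels came from Fluidigm TaqMan qRT-PCR normalized to three housekeeping genes, fitted in both directions against DMSO. HepaRG cultures received chemicals for 48 h in serum-free induction medium (0.5% DMSO), 8 half-log concentrations up to 100 uM, duplicate.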

[14] = read-out: Heat shock 70 kDa protein 1 (HSPA1A), gene 3303; test: LTEA_HepaRG_HSPA1A: Life Technologies and Expression Analysis (LTEA) Assay for Heat shock 70 kDa protein 1 (HSPA1A) using HepaRG (AID 2283502)
Method in brief: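 Human HepaRG cells in serum-free induction medium were exposed in duplicate for 48 h to 8 half-log concentrations, highest 100 uM, in 0.5% DMSO. HSPA1A mRNA read by TaqMan qRT-PCR, normalized to ACTB, GAPDH, POLR2A, fitted bidirectionally against DMSO.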

[15] = read-out: Hypoxia-inducible factor 1-alpha (Homo sapiens) (UniProt Q16665); test: LTEA_HepaRG_HIF1A: Life Technologies and Expression Analysis (LTEA) Assay for Hypoxia-inducible factor 1 (HIF1A) Trancription factor using HepaRG (AID 2283503)
Method in brief: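 Differentiated HepaRG cells in serum-free induction medium exposed 48 h, in duplicate, to 8-point half-log series from 100 uM in 0.5% DMSO. HIF1A mRNA measured by TaqMan qRT-PCR, normalized to ACTB/GAPDH/POLR2A, fitted bidirectionally versus DMSO.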

[16] = read-out: 3-Hydroxy-3-Methylglutaryl-CoA Synthase 2 (HMGCS2), HMGCS2 (gene 3158); test: LTEA_HepaRG_HMGCS2: Life Technologies and Expression Analysis (LTEA) Assay for 3-Hydroxy-3-Methylglutaryl-CoA Synthase 2 (HMGCS2) using HepaRG (AID 2283504)
Method in brief: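 Readout is HMGCS2 transcript by qRT-PCR, housekeeping-normalised (ACTB/GAPDH/POLR2A) and fitted bidirectionally against 0.5% DMSO. Differentiated HepaRG cells received chemicals 48 h, duplicate wells, eight half-log concentrations topping at 100 uM.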

HGF (gene 3082) = test: LTEA_HepaRG_HGF: Life Technologies and Expression Analysis (LTEA) Assay for Hepatocyte Growth Facto (HGF) using HepaRG (AID 2283505)
Method in brief: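 HGF transcript was quantified by TaqMan qRT-PCR against three housekeeping genes after 48 h treatment of HepaRG cells. Exposure ran in duplicate over eight half-log steps topping at 100 uM in 0.5% DMSO vehicle.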

[17] = read-out: Fatty Acid-Binding Protein 1 (FABP1), FABP1 (gene 2168); test: LTEA_HepaRG_FABP1: Life Technologies and Expression Analysis (LTEA) Assay for Fatty Acid-Binding Protein 1 (FABP1) using HepaRG (AID 2283494)
Method in brief: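 Differentiated human HepaRG cells were exposed in duplicate for 48 h in serum-free induction medium to 8-point half-log concentration series topping at 100 uM in 0.5% DMSO. FABP1 mRNA measured by TaqMan qRT-PCR, normalized to ACTB/GAPDH/POLR2A; bidirectional fit versus DMSO.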

Measured: AC50

Sequence of Cytochrome P450 3A4 (Homo sapiens) (P08684 whole entry, looked up): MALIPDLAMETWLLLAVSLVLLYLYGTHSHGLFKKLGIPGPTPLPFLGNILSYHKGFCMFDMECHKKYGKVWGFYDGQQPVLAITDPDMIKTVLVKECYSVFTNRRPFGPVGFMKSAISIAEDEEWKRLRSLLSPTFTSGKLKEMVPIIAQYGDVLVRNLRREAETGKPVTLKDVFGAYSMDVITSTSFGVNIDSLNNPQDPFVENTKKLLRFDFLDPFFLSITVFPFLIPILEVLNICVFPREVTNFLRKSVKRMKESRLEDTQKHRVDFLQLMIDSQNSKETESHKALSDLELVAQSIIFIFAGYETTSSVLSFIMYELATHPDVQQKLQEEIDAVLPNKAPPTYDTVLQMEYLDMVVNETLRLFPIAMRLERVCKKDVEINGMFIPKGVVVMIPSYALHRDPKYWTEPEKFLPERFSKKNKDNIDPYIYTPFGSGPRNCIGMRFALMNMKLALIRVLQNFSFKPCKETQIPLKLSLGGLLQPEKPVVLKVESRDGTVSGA
Sequence of Cytochrome P450 3A7 (Homo sapiens) (P24462 whole entry, looked up): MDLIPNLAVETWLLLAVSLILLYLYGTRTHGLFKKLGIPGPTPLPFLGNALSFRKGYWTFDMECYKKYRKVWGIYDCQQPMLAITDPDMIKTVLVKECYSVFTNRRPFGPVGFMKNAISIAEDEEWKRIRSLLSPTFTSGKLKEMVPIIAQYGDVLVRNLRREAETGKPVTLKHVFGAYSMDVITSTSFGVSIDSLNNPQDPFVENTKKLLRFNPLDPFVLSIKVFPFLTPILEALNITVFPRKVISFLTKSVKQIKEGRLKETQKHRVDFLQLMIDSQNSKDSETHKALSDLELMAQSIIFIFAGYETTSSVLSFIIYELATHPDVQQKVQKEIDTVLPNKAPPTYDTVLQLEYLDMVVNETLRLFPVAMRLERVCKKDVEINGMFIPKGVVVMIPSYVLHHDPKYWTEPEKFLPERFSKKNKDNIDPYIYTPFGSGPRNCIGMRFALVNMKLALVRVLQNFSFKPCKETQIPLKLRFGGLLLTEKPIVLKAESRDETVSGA
Sequence of Hypoxia-inducible factor 1-alpha (Homo sapiens) (Q16665 whole entry, looked up): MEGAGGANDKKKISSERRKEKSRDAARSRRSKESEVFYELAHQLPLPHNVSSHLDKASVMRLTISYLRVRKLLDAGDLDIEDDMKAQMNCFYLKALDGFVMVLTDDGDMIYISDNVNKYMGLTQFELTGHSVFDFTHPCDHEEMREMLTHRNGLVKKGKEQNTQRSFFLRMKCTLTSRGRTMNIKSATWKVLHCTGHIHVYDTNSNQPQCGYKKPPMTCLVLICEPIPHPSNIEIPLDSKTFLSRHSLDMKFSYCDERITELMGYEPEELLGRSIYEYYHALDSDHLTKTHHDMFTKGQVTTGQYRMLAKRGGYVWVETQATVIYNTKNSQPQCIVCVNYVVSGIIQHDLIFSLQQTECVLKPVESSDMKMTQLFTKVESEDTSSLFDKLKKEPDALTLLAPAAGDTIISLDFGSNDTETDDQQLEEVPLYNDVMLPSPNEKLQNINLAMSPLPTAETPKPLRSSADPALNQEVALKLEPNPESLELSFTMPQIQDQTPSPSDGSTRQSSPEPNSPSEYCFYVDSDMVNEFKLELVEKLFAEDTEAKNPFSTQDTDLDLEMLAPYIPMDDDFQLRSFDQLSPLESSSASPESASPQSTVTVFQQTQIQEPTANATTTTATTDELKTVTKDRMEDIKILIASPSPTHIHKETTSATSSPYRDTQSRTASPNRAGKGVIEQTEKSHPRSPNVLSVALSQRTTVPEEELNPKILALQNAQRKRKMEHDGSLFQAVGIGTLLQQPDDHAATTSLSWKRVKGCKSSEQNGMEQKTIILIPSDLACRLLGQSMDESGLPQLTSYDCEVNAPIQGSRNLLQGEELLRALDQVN

CCc1cc(C2=C(C(=O)O)N(c3ccccc3C(F)(F)F)S(=O)(=O)c3ccccc32)cc2c1OCO2
inactive: [3] | [5] | CYP3A5 (gene 1577) | [10] | [11] | [13] | [14] | [15] | HGF (gene 3082)
active: CYP4A11 (gene 1579) 39.7 µM | [1] 679 nM | [2] 82.1 µM | [4] 9.92 µM | [6] 645 nM | [7] 41 µM | [8] 72.2 µM | [9] 78.8 µM | [12] 68.2 µM | [16] 81.4 µM

NC1CCCCC1
not listed: [17]
inactive: all other assays above

COC(=O)CCC(=O)OC
not listed: [17]
inactive: all other assays above

CCCC(=O)O
not listed: [11] | [17]
inactive: all other assays above

CC(C)COC(=O)CCCCC(=O)OCC(C)C
not listed: [17]
inactive: all other assays above

CN(C)C(=O)NC1(c2ccccc2)CCN(CC[C@@]2(c3ccc(F)c(F)c3)CN(C(=O)c3ccccc3)CCO2)CC1
active: CYP4A11 (gene 1579) 47 µM | [1] 2690 nM | [2] 56.6 µM | [6] 2800 nM | [7] 47.3 µM | [11] 75.1 µM | [16] 47 µM
not listed: [17]
inactive: all other assays above

O=C1c2c(O)cccc2Cc2cccc(O)c21
not listed: [11]
inactive: all other assays above

CCOCCOCCO
not listed: [11] | [14]
inactive: all other assays above

O=Cc1ccccc1C=O
not listed: [11] | [14]
inactive: all other assays above

CCCCCCCCCCCCCCCCO
active: CYP4A11 (gene 1579) 16.8 µM | [5] 102 nM | [8] 50 µM
not listed: [11] | [14]
inactive: all other assays above

Cc1occc(=O)c1O
not listed: [15] | [17]
inactive: all other assays above

O=C(O)CC(O)(CC(=O)O)C(=O)O
not listed: [17]
inactive: all other assays above

CCCC[C@H]1CN(CC2CCOCC2)C(=O)OC12CCN(C1(C)CCN(C(=O)c3c(C)ncnc3C)CC1)CC2
not listed: [14] | [17]
inactive: all other assays above

CCCCOC(=O)CCCCC(=O)OCCCC
not listed: [11] | [14]
inactive: all other assays above
